According to PubChem BioAssay (NCI):
Compounds without any hit were thinned out: in the full panel of roughly 79,000, 15% have a hit. Values without a mark were called inactive. No stated cut-off is given here; in the data, active means growth inhibition above about 70%; inactive means the rest.

Assay: NCI Yeast Anticancer Drug Screen. Data for the cln2 rad14 strain (AID 165);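 further: 0% = growth equal to vehicle treated cultures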
Details: S. cerevisiae cln2 rad14 strain, hits give high values; at 50.0 µM unless noted
Method in brief: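 The screen exposed genetically defined yeast (cln2 rad14) to test compounds and scored growth inhibition relative to vehicle-treated controls.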

| Structure (SMILES) | growth inhibition [%] |
| --- | --- |
| CNCCCn1c2ccccc2c2c3c(c(-c4ccsc4)cc21)C(=O)NC3=O | -4.3 |
| Nc1ncnc(N)c1NC(=O)c1cccnc1 | -40 |
| c1ccc2nn(C3CCCO3)nc2c1 (centres undefined) | -29.4 |
| OCc1ccccc1Sc1ccccc1CO | 11.8 |
| O=C(c1ccccc1)C1(c2ccccc2)OC1(C(=O)c1ccccc1)c1ccccc1 (centres undefined) | -7.65 |
| O=C(O)c1nc2cn1/C=C\C=NCC1=CN3C=CC=NC3(C(=O)O)N1C2 (centres undefined) | -43.2 |
| O=C(OC1c2cccc3cccc(c23)C1O)c1ccccc1 (centres undefined) | 2.65 |
| O=P(O)(O)OP(=O)(O)O | -12.1 |
| CC12CC(O)C3C(CCC4CC(O)CCC43C)C1CCC2C(=O)CO (centres undefined) | 13.2 |
| CN(C)c1nc(NC(=O)NC(=O)c2c(F)cccc2F)nc(N(C)C)n1 | 8.45 |
| O=C(O)CCN(CCCCN(CCC(=O)O)CCC(=O)O)CCC(=O)O | 1.4 |
| COc1cc(CNc2ccccc2)ccc1O | -8.1 |
| Cc1cccc2ccc(-c3cc4ccccc4s3)nc12 | -87.6 |
| O=C(O)CS(=O)c1ccc2c3c(cccc13)C(=O)c1ccccc1-2 (centres undefined) | -0.05 |
| C=CCSc1cccc(C)c1 | -25.6 |
| COC1OCC(N=[N+]=[N-])C(OS(C)(=O)=O)C1OS(C)(=O)=O (centres undefined) | -6.75 |
| O=[N+]([O-])c1c[nH]c2ncnc(Cl)c12 | -6.8 |
| C[C@]12C=CC(=O)C=C1CC[C@@H]1[C@@H]2C(=O)C[C@@]2(C)[C@H]1CC[C@]2(O)C(=O)COC(=O)CSc1c2ccccc2nc2ccccc12 | 24.8 |
| O=C(O)CNC(=S)SCC(=O)O | -32.4 |
| CCOC(=O)C(F)C(=O)OCC | 12.1 |
| CCOC(Cn1ccc[n+]1CC(=O)c1ccccc1)OCC | -21.6 |
| Nc1c(F)cc(I)cc1F | -43 |
| CN=C1CC2c3cc(OC)c(OC)cc3CCN2C2=C1C(=O)CC(C)(C)C2 (centres undefined) | -19 |
| N#CC1(C(=O)c2ccccc2)C=Cc2ccccc2N1C(=O)c1ccccc1 (centres undefined) | 12.4 |

Assay: NCI Yeast Anticancer Drug Screen. Data for the bub3 strain (AID 167)
Details: S. cerevisiae bub3 mutant strain, hits give high values; at 50.0 µM unless noted
Method in brief: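 Mutant yeast screening strain plus compound; vehicle-treated cultures serve as the 0% inhibition reference.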

| Structure (SMILES) | growth inhibition [%] |
| --- | --- |
| Cc1cccc(NC(=O)C(=O)C(C(=O)c2ccc3ccccc3c2)C2OC(=O)c3ccccc32)c1C (centres undefined) | 5.75 |
| COc1ccc(C2OC3=C(Nc4cc(C)c(C)cc4N3)C2=O)cc1 (centres undefined) | -22.3 |
| COc1ccc(OC)c(/C=N\NC(=O)N/N=C/c2cc(OC)ccc2OC)c1 | 22.8 |
| COc1cc(O)c2c(=O)cc(-c3ccc(O)cc3O)oc2c1CC=C(C)C | -2.8 |
| COc1cc(NC(C)=O)c2c(c1)SCC(=O)N2 | 24 |
| CN1N=CSC12C(=O)N(c1ccccc1)C(=O)N2c1ccccc1 (centres undefined) | 3.15 |
| CN(C)CCl | -15.5 |
| CCOC(=O)C1=C(O)C[C@]2(O)C3CC=C(C)[C@@H]4CCO[C@](OC)(C[C@H]2C1)[C@]34C(=O)OC (some centres undefined) | -1.1 |
| CCC(C)C(NC(=O)C1CSC(C)(C)N1C=O)C(=O)OC1CCCCC1 (centres undefined) | -4.9 |
| O=C(CCCC1CCCCC1)OC1CCCCC1 | -3.9 |
| CCN(CC)CCNC(=O)c1ccc(I)cc1 | -4.35 |
| CCCCNC(=O)/C=C/C(=O)NCCCC | -7.35 |
| C[C@H]1CC[C@@H]2O[C@@]23C(=O)OC2OC(C)(C)[C@@H]([C@H]2O)[C@]13C | -5.2 |
| CCOC(=O)CC(=O)CC(=O)OCC | 23 |
| COC(=O)C(Br)C(Br)c1cc(OC)c(OC)c(OC)c1 (centres undefined) | 10.4 |
| Cc1ccc(S(=O)(=O)N(C)c2ccc3c(c2)C(=O)c2ccccc2-3)cc1 | 56 |
| CNCCCn1c2ccccc2c2c3c(c(-c4ccsc4)cc21)C(=O)NC3=O | -7.8 |
| Nc1ncnc(N)c1NC(=O)c1cccnc1 | -2.05 |
| c1ccc2nn(C3CCCO3)nc2c1 (centres undefined) | 3.15 |
| OCc1ccccc1Sc1ccccc1CO | -31.6 |

| Structure (SMILES) | growth inhibition [%] |
| --- | --- |
| O=C(c1ccccc1)C1(c2ccccc2)OC1(C(=O)c1ccccc1)c1ccccc1 (centres undefined) | -3.3 |
| O=C(O)c1nc2cn1/C=C\C=NCC1=CN3C=CC=NC3(C(=O)O)N1C2 (centres undefined) | 1.05 |
| O=C(OC1c2cccc3cccc(c23)C1O)c1ccccc1 (centres undefined) | 5.85 |
| O=P(O)(O)OP(=O)(O)O | -54.6 |
| CC12CC(O)C3C(CCC4CC(O)CCC43C)C1CCC2C(=O)CO (centres undefined) | 12.1 |
| CN(C)c1nc(NC(=O)NC(=O)c2c(F)cccc2F)nc(N(C)C)n1 | 18.8 |
| O=C(O)CCN(CCCCN(CCC(=O)O)CCC(=O)O)CCC(=O)O | 1.25 |
| COc1cc(CNc2ccccc2)ccc1O | 10.9 |
| Cc1cccc2ccc(-c3cc4ccccc4s3)nc12 | -10.2 |
| O=C(O)CS(=O)c1ccc2c3c(cccc13)C(=O)c1ccccc1-2 (centres undefined) | -30.8 |
| C=CCSc1cccc(C)c1 | -14.1 |
| COC1OCC(N=[N+]=[N-])C(OS(C)(=O)=O)C1OS(C)(=O)=O (centres undefined) | -16.4 |
| O=[N+]([O-])c1c[nH]c2ncnc(Cl)c12 | -3 |
| C[C@]12C=CC(=O)C=C1CC[C@@H]1[C@@H]2C(=O)C[C@@]2(C)[C@H]1CC[C@]2(O)C(=O)COC(=O)CSc1c2ccccc2nc2ccccc12 | -9.4 |
| O=C(O)CNC(=S)SCC(=O)O | 5.2 |
| CCOC(=O)C(F)C(=O)OCC | -4.55 |
| CCOC(Cn1ccc[n+]1CC(=O)c1ccccc1)OCC | -5.75 |
| Nc1c(F)cc(I)cc1F | 10.2 |
| CN=C1CC2c3cc(OC)c(OC)cc3CCN2C2=C1C(=O)CC(C)(C)C2 (centres undefined) | 36.4 |
| N#CC1(C(=O)c2ccccc2)C=Cc2ccccc2N1C(=O)c1ccccc1 (centres undefined) | 26.2 |
